# Measurements taken from PubChem BioAssay AID1159580 (chemical genetic matrix, 2015).
# About 2,000 (36%) of roughly 5,500 compounds were called active. Roughly 18% stayed inconclusive and do not appear here. Some of the results follow. Unmarked numbers belong to inactive results. Rule as the data show it: active = normalized growth mostly below about 0.91 (no sharp cut-off); inconclusive = no clear call, values can overlap the other calls; inactive = mostly above about 0.92.
# Test: chemical genetic growth profiling, strain panel (AID 1159580);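 also: tested at 20 µM; growth read once vehicle control cultures reached saturation at 30 °C; 1 = growth at the plate median or of vehicle wells; lower values mean less growth of the strain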
# Conditions: growth OD
# [1] = S. cerevisiae deletion strains, locus YDL101C, strain DUN1, active compounds read low
# [2] = S. cerevisiae deletion strains, locus YHR030C, strain SLT2, active compounds read low
smiles,measurement,setting,value
N=C(N)SCc1c(F)cccc1Cl,normalized growth,"S. cerevisiae deletion strains, locus YAL013W, strain DEP1, active compounds read low",0.996
same,normalized growth,"S. cerevisiae deletion strains, locus YBR229C, strain ROT2, active compounds read low",0.986
same,normalized growth,"S. cerevisiae deletion strains, locus YCL061C, strain MRC1, active compounds read low",1.01
same,normalized growth,[1],0.968
same,normalized growth,"S. cerevisiae deletion strains, locus YDL134C, strain PPH21, active compounds read low",1
same,normalized growth,"S. cerevisiae deletion strains, locus YDR150W, strain NUM1, active compounds read low",0.984
same,normalized growth,"S. cerevisiae deletion strains, locus YEL061C, strain CIN8, active compounds read low",0.98
same,normalized growth,"S. cerevisiae deletion strains, locus YGR078C, strain PAC10, active compounds read low",0.989
same,normalized growth,"S. cerevisiae deletion strains, locus YGR229C, strain SMI1, active compounds read low",0.998
same,normalized growth,[2],0.947
same,normalized growth,"S. cerevisiae deletion strains, locus YHR087W, strain rtc3, active compounds read low",0.978
same,normalized growth,"S. cerevisiae deletion strains, locus YJR043C, strain POL32, active compounds read low",0.99
same,normalized growth,"S. cerevisiae deletion strains, locus YJR075W, strain HOC1, active compounds read low",0.991
same,normalized growth,"S. cerevisiae deletion strains, locus YKL190W, strain CNB1, active compounds read low",0.983
same,normalized growth,"S. cerevisiae deletion strains, locus YLR039C, strain RIC1, active compounds read low",0.978
same,normalized growth,"S. cerevisiae deletion strains, locus YLR058C, strain SHM2 (second series), active compounds read low",0.986
same,normalized growth,"S. cerevisiae deletion strains, locus YLR085C, strain ARP6, active compounds read low",0.993
same,normalized growth,"S. cerevisiae deletion strains, locus YLR262C, strain YPT6, active compounds read low",0.989
same,normalized growth,"S. cerevisiae deletion strains, locus YML094W, strain GIM5, active compounds read low",0.935
same,normalized growth,"S. cerevisiae deletion strains, locus YMR219W, strain ESC1, active compounds read low",1
same,normalized growth,"S. cerevisiae deletion strains, locus YMR263W, strain SAP30, active compounds read low",1.04
same,normalized growth,"S. cerevisiae deletion strains, locus YNL128W, strain TEP1, active compounds read low",0.968
same,normalized growth,"S. cerevisiae deletion strains, locus YNL153C, strain GIM3, active compounds read low",1.01
same,normalized growth,"S. cerevisiae deletion strains, locus YNL298W, strain CLA4 (second series), active compounds read low",0.96
same,normalized growth,"S. cerevisiae deletion strains, locus YNL322C, strain KRE1, active compounds read low",0.982
same,normalized growth,"S. cerevisiae deletion strains, locus YNR030W, strain Alg12, active compounds read low",0.975
same,normalized growth,"S. cerevisiae deletion strains, locus YPL055C, strain LGE1, active compounds read low",0.956
same,normalized growth,"S. cerevisiae deletion strains, locus YPL241C, strain CIN2, active compounds read low",1.12
same,normalized growth,"S. cerevisiae deletion strains, locus YPR135W, strain CTF4, active compounds read low",0.896
same,normalized growth,"S. cerevisiae strains, strain wild type, active compounds read low",0.986
N/C(=N/OCc1c(F)cccc1Cl)c1ccc(Cl)cc1,normalized growth,"S. cerevisiae deletion strains, locus YAR019C, strain CDC15, active compounds read low",0.914
same,normalized growth,"S. cerevisiae deletion strains, locus YBL105C, strain PKC1, active compounds read low",0.922
same,normalized growth,"S. cerevisiae deletion strains, locus YBR135W, strain CKS1, active compounds read low",0.929
same,normalized growth,"S. cerevisiae deletion strains, locus YBR136W, strain MEC1, active compounds read low",0.92
same,normalized growth,"S. cerevisiae deletion strains, locus YBR160W, strain CDC28, active compounds read low",0.932
same,normalized growth,"S. cerevisiae deletion strains, locus YDL017W, strain CDC7, active compounds read low",0.921
same,normalized growth,"S. cerevisiae deletion strains, locus YDL028C, strain MPS1, active compounds read low",0.93
same,normalized growth,[1],0.921
same,normalized growth,"S. cerevisiae deletion strains, locus YDL108W, strain KIN28, active compounds read low",0.922
same,normalized growth,"S. cerevisiae deletion strains, locus YDL132W, strain cdc53, active compounds read low",0.95
same,normalized growth,"S. cerevisiae deletion strains, locus YDL214C, strain PRR2, active compounds read low",0.91
same,normalized growth,"S. cerevisiae deletion strains, locus YDR052C, strain DBF4, active compounds read low",0.941
same,normalized growth,"S. cerevisiae deletion strains, locus YDR054C, strain cdc34, active compounds read low",0.905
same,normalized growth,"S. cerevisiae deletion strains, locus YDR226W, strain ADK1, active compounds read low",0.905
same,normalized growth,"S. cerevisiae deletion strains, locus YDR477W, strain SNF1, active compounds read low",0.92
same,normalized growth,"S. cerevisiae deletion strains, locus YER123W, strain YCK3, active compounds read low",0.934
same,normalized growth,"S. cerevisiae deletion strains, locus YER133W, strain GLC7, active compounds read low",0.912
same,normalized growth,"S. cerevisiae deletion strains, locus YFL009W, strain cdc4, active compounds read low",0.913
same,normalized growth,"S. cerevisiae deletion strains, locus YFL029C, strain CAK1, active compounds read low",0.922
same,normalized growth,"S. cerevisiae deletion strains, locus YFR003C, strain YPI1, active compounds read low",0.924
same,normalized growth,"S. cerevisiae deletion strains, locus YFR019W, strain FAB1, active compounds read low",0.914
same,normalized growth,"S. cerevisiae deletion strains, locus YFR028C, strain CDC14, active compounds read low",0.94
same,normalized growth,"S. cerevisiae deletion strains, locus YGR040W, strain KSS1, active compounds read low",0.919
same,normalized growth,"S. cerevisiae deletion strains, locus YGR052W, strain FMP48, active compounds read low",0.925
same,normalized growth,"S. cerevisiae deletion strains, locus YGR092W, strain DBF2, active compounds read low",0.824
same,normalized growth,[2],0.721 (active)
same,normalized growth,"S. cerevisiae deletion strains, locus YHR079C, strain IRE1, active compounds read low",0.326 (active)
same,normalized growth,"S. cerevisiae deletion strains, locus YHR082C, strain KSP1, active compounds read low",0.974
same,normalized growth,"S. cerevisiae deletion strains, locus YHR205W, strain SCH9, active compounds read low",0.765
same,normalized growth,"S. cerevisiae deletion strains, locus YIL147C, strain SLN1, active compounds read low",0.916
same,normalized growth,"S. cerevisiae deletion strains, locus YJL095W, strain BCK1, active compounds read low",0.842
same,normalized growth,"S. cerevisiae deletion strains, locus YJL128C, strain PBS2, active compounds read low",0.945
same,normalized growth,"S. cerevisiae deletion strains, locus YJL157C, strain FAR1, active compounds read low",0.929
same,normalized growth,"S. cerevisiae deletion strains, locus YJR016C, strain ILV3, active compounds read low",0.929
same,normalized growth,"S. cerevisiae deletion strains, locus YJR066W, strain TOR1 (second series), active compounds read low",0.962
same,normalized growth,"S. cerevisiae deletion strains, locus YJR066W, strain TOR1, active compounds read low",0.93
same,normalized growth,"S. cerevisiae deletion strains, locus YKL048C, strain ELM1, active compounds read low",0.903
same,normalized growth,"S. cerevisiae deletion strains, locus YKL067W, strain YNK1, active compounds read low",0.923
same,normalized growth,"S. cerevisiae deletion strains, locus YKL101W, strain HSL1, active compounds read low",0.911
same,normalized growth,"S. cerevisiae deletion strains, locus YKL193C, strain SDS22, active compounds read low",0.907
same,normalized growth,"S. cerevisiae deletion strains, locus YKL203C, strain TOR2, active compounds read low",0.997
same,normalized growth,"S. cerevisiae deletion strains, locus YLR113W, strain HOG1, active compounds read low",0.785 (active)
same,normalized growth,"S. cerevisiae deletion strains, locus YLR133W, strain CKI1, active compounds read low",0.935
same,normalized growth,"S. cerevisiae deletion strains, locus YLR403W, strain SFP1, active compounds read low",0.847
same,normalized growth,"S. cerevisiae deletion strains, locus YML070W, strain DAK1, active compounds read low",0.909
same,normalized growth,"S. cerevisiae deletion strains, locus YMR001C, strain CDC5, active compounds read low",0.916
same,normalized growth,"S. cerevisiae deletion strains, locus YMR205C, strain PFK2 (second series), active compounds read low",0.886
same,normalized growth,"S. cerevisiae deletion strains, locus YMR277W, strain FCP1, active compounds read low",0.919
same,normalized growth,"S. cerevisiae deletion strains, locus YNL006W, strain LST8, active compounds read low",0.928
same,normalized growth,"S. cerevisiae deletion strains, locus YNL020C, strain ARK1, active compounds read low",0.926
same,normalized growth,"S. cerevisiae deletion strains, locus YNL161W, strain CBK1, active compounds read low",0.916
same,normalized growth,"S. cerevisiae deletion strains, locus YNL183C, strain NPR1, active compounds read low",0.956
same,normalized growth,"S. cerevisiae deletion strains, locus YNL207W, strain RIO2, active compounds read low",0.903
same,normalized growth,"S. cerevisiae deletion strains, locus YNL222W, strain SSU72, active compounds read low",0.933
same,normalized growth,"S. cerevisiae deletion strains, locus YNL307C, strain MCK1 (second series), active compounds read low",0.917
same,normalized growth,"S. cerevisiae deletion strains, locus YOL078W, strain AVO1, active compounds read low",0.915
same,normalized growth,"S. cerevisiae deletion strains, locus YOL136C, strain PFK27, active compounds read low",0.901
same,normalized growth,"S. cerevisiae deletion strains, locus YOR061W, strain CKA2, active compounds read low",0.966
same,normalized growth,"S. cerevisiae deletion strains, locus YOR119C, strain RIO1, active compounds read low",0.983
same,normalized growth,"S. cerevisiae deletion strains, locus YOR231W, strain MKK1, active compounds read low",0.932
same,normalized growth,"S. cerevisiae deletion strains, locus YOR329C, strain SCD5, active compounds read low",0.915
same,normalized growth,"S. cerevisiae deletion strains, locus YPL031C, strain PHO85, active compounds read low",0.902
same,normalized growth,"S. cerevisiae deletion strains, locus YPL153C, strain RAD53, active compounds read low",0.933
same,normalized growth,"S. cerevisiae deletion strains, locus YPL204W, strain HRR25, active compounds read low",0.908
same,normalized growth,"S. cerevisiae deletion strains, locus YPL209C, strain IPL1, active compounds read low",0.919
same,normalized growth,"S. cerevisiae deletion strains, locus YPL256C, strain CLN2, active compounds read low",0.767 (active)
same,normalized growth,"S. cerevisiae deletion strains, locus YPR025C, strain CCL1, active compounds read low",0.926
same,normalized growth,"S. cerevisiae deletion strains, locus YPR106W, strain ISR1, active compounds read low",0.915
same,normalized growth,"S. cerevisiae deletion strains, locus YPR111W, strain DBF20, active compounds read low",0.911
same,normalized growth,"S. cerevisiae deletion strains, strain NNK1, active compounds read low",0.899
same,normalized growth,"S. cerevisiae deletion strains, strain TSCII, active compounds read low",0.91
